In PubChem BioAssay AID686979 (National Center for Advancing Translational Sciences (NCATS), 2013):
The whole screen tested about 420,000 compounds, of which about 50,000 (12%) were called active. About 26% were inconclusive and are not listed. For the sample, actives were picked, then their nearest neighbours and some compounds at random. Values without a mark were called inactive. Calls come from the whole dose curve; as a rule, active = well fitted inhibition curve with a large enough effect; inconclusive = small, poorly fitted or top-dose-only effect; inactive = flat fitted curve, though single readings scatter.

Assay: qHTS for Inhibitors of human tyrosyl-DNA phosphodiesterase 1 (TDP1): qHTS in cells in presence of CPT; note: nearly all actives have a fitted effect of over 55% in size
Settings: chicken DT40 Tdp1-/-;hTDP1 cells + 20 nM CPT, ATP luminescence, 48 h; series mostly up to 46.2 µM; activity change, negative = growth inhibition: at the top concentration
Method in brief: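 Chicken DT40 Tdp1-/- cells stably complemented with human TDP1 were seeded at 400 cells/well in medium containing 20 nM camptothecin, exposed to pin-transferred compounds, and grown at 37 °C for at least 48 hr. Viability was read as ATP luminescence.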
% is set by controls: 0 for no effect and ±100 for the full control effect; potency is the fitted concentration of half-maximal effect.

Row | SMILES | activity change, negative = growth inhibition | Potency
1 | CCc1cc(-c2nnc(SCC(=O)NC3CC3)n2C)cs1 | 22.9% | –
2 | O=C(CC1CCCCC1)NCc1ccc(F)cc1 | -1.57% | –
3 | CCN1C(=O)c2cccc3c(N)ccc1c23 | – | 11.6 µM (active)
4 | Cc1ccc2nc(CN3CCN(S(=O)(=O)c4ccc(C)c(C)c4)CC3)oc2c1 | -22.4% | –
5 | O=C(CCCCCn1c(=O)[nH]c2ccccc2c1=O)NCCc1c[nH]c2ccccc12 | -24.7% | –
6 | Cc1cc(O)ccc1NC1=CC(=O)CC(C)(C)C1 | -0.129% | –
7 | Cc1cccc(C(=O)Nc2ccc(S(=O)(=O)N3CCCCC3c3cccnc3)cc2)c1 (centres undefined) | – | 23.1 µM (active)
8 | CC(=O)Nc1ccc(S(=O)(=O)Nc2nc(-c3ccc(C(C)(C)C)cc3)cs2)cc1 | -4.81% | –
9 | CCOc1ccc(-n2c(O)c(/C=N/Nc3nnc(C)c(=O)[nH]3)c3ccccc3c2=O)cc1 | – | 0.651 µM (active)
10 | O=C(COc1ccccc1[N+](=O)[O-])N/N=C/c1ccc[nH]1 | 0.416% | –
11 | CCCCC1S/C(=N/N=C/c2cccs2)NC1=O (centres undefined) | -15.9% | –
12 | CC(=O)c1ccc(S(=O)(=O)N2CCC3(CC2)OCCO3)cc1 | -1.56% | –
13 | C#CCOCCOCCOCCNc1nc(N2CCN(C(=O)[C@H](CCCN=C(N)N)n3cc(C(N)[C@@H](C)CC)nn3)CC2)nc(N2CCN(C(=O)[C@H](CO)n3cc([C@@H](N)C(C)C)nn3)CC2)n1 (some centres undefined) | 1.68% | –
14 | COc1ccccc1NC(=O)C(C)OC(=O)CC1CCCC1 (centres undefined) | 0.0071% | –
15 | COc1ccc(-c2nc(CS(=O)CC(=O)NCc3ccccc3)c(C)o2)cc1OC (centres undefined) | -20.6% | –
16 | Cc1nn(CC(=O)NC2CCCCC2)c(=O)c2cccn12 | 14.8% | –
17 | COc1cc2nc(N3CCCN(C)CC3)nc(NC(C)C)c2cc1OC | – | 12.6 µM (active)
18 | COc1ccc(N(C(=O)c2snc(C(N)=O)c2N)C(C(=O)NC2CCCC2)c2ccco2)cc1OC (centres undefined) | 5.11% | –
19 | Cc1nc2ccccc2c(=O)n1Cc1ccc([N+](=O)[O-])cc1 | -21.5% | –
20 | O=C(Nc1ccc(F)cc1)C(CCc1ccccc1)N1CCN(CC(=O)N2CCCC2)CC1 (centres undefined) | -16.7% | –
21 | COc1ccccc1-c1nc(NCCNC(C)=O)c2ccccc2n1 | 0.18% | –
22 | O=C(O)C(=Cc1ccc([N+](=O)[O-])cc1)CCc1ccccc1 | -0.638% | –
23 | O=C(Cc1ccccc1)NNC1CC(=O)N(c2ccc(Br)cc2)C1=O (centres undefined) | 1.27% | –

Row | SMILES | activity change, negative = growth inhibition | Potency
24 | Cc1ccc(-c2nnc(CN3CCN(C)CC3)o2)cc1 | -20.5% | –
25 | Cc1cc(C)n2nc(C(=O)OCC(=O)N(CCC#N)c3ccc(F)cc3)nc2n1 | -8.36% | –
26 | O=C1/C(=C/c2ccc(F)cc2)SC(=S)N1CCCC(=O)N1CCCCC1CCO (centres undefined) | – | 16.4 µM (active)
27 | COc1ccc(S(=O)(=O)NC(C)c2ccccc2)cc1C(=O)N1CCCCC1 (centres undefined) | -21.2% | –
28 | O=C(C1CCCN(S(=O)(=O)c2cccc3nonc23)C1)N1CCN(c2ccccc2F)CC1 (centres undefined) | – | 18.4 µM (active)
29 | COc1ccc(CCNC(=O)CN(C)S(=O)(=O)c2ccc3nc(C)sc3c2)cc1OC | -27.7% | –
30 | O=C(c1cccnc1)N(Cc1ccccc1)C(=O)c1cccnc1 | -2.33% | –
31 | COc1ccc(C2c3c(oc4ccccc4c3=O)C(=O)N2Cc2ccc3c(c2)OCO3)cc1 (centres undefined) | -0.0902% | –
32 | O=C(COC(=O)CNC(=O)c1ccco1)Nc1ccc(F)cc1 | 4.84% | –
33 | CC(c1ccccn1)N(CCN(C)C)C(=S)Nc1ccccc1F (centres undefined) | -0.383% | –
34 | CCOc1ccc(NC(=O)[C@H](C)NC(=O)C2CC(=O)N(c3ccc(OC)cc3)C2)cc1 (some centres undefined) | 4.17% | –
35 | Cc1ccc(NC(=O)COC(=O)CN2CCCCCC2=O)c(C)c1 | -11.8% | –
36 | CCCC(O)(CCC)C(=O)NN(C(=O)CCl)c1cccc(C)c1 | – | 4.61 µM (active)
37 | CN(C(=O)COC(=O)CNC(=O)C12CC3CC(CC(C3)C1)C2)c1ccccc1 | -8.7% | –
38 | COc1ccc(CCNC(=O)c2cnc(Cl)c(Cl)c2)cc1 | 5.15% | –
39 | CC1(C)Cc2ccccc2-c2[nH]c(=S)[nH]c(=O)c21 | 9.69% | –
40 | CC1(C)O[C@@H]2[C@H](O1)[C@@H](COS(=O)(=O)O)O[C@H]2n1ccc(=O)[nH]c1=O | 3.71% | –
41 | COc1ccc(/C=C/C(=O)Nc2ccc(C34CC5CC(CC(O)(C5)C3)C4)cc2)cc1OC | – | 2.31 µM (active)
42 | COc1cccc(-n2nc(C(=O)N3CCN(Cc4ccccc4)CC3)c3ccccc3c2=O)c1 | – | 20.6 µM (active)
43 | Cc1cc(N=Nc2ccc3ccccc3c2)ccc1O | -1.82% | –
44 | N/C(=N\OS(=O)(=O)c1cccc([N+](=O)[O-])c1)c1ccncc1 | 19.5% | –
45 | CN1CCN(S(=O)(=O)c2ccc(NC(=S)NC(=O)C3CC3)cc2)CC1 | -0.132% | –
46 | CCN1CCN(C(=O)Cn2nc(C)n3c(cc4c(OC)cccc43)c2=O)CC1 | -1.1% | –

Row | SMILES | activity change, negative = growth inhibition | Potency
47 | NC(=O)c1ncc(C(F)(F)F)cc1Oc1ccc(F)cc1 | 0.776% | –
48 | Cc1cccc2c(=O)n3c(nc12)CCCCC3 | -29.8% | –
49 | CC(C(=O)N1CCN(c2ccccc2F)CC1)c1ccc([N+](=O)[O-])cc1 (centres undefined) | -25.5% | –
50 | CN(C(=O)c1ccccn1)c1nnc(-c2ccccn2)s1 | 3.28% | –
51 | CC1CN(Cc2nc3c(c(=O)n(C)c(=O)n3C)n2Cc2cccc(Cl)c2)CC(C)O1 (centres undefined) | -16.9% | –
52 | CC(C)Cc1ccc(-c2cc3nc(NCc4cccc(Cl)c4)ccn3n2)cc1 | – | 20.6 µM (active)
53 | Cc1ccc(NC(=O)CCCNC(=O)c2ccc(Cl)cc2)cc1S(=O)(=O)N1CCOCC1 | -28.1% | –
54 | CCS(=O)(=O)Nc1ccc(C2=NN(C(C)=O)C(c3cccs3)C2)cc1 (centres undefined) | – | 4.11 µM (active)
55 | COc1cccc(/C=C2/SC(=S)N(CC(=O)NC3C=CS(=O)(=O)C3)C2=O)c1 (centres undefined) | -24.6% | –
56 | O=C(CSc1nnnn1C1CCCC1)N1CCCCC1 | -12.8% | –
57 | CC1CCN(C(=O)COC(=O)c2cc(=O)[nH]c3ccccc23)CC1 | -12.6% | –
58 | COCC(C)NC(=O)CSc1nc2nn(-c3ccccc3)c(=O)c-2c2n1CCCCC2 (centres undefined) | 2.87% | –
59 | CCOC(=O)C1(C)NC(c2ccco2)C2C(=O)N(c3ccccc3)C(=O)C21 (centres undefined) | 2.33% | –
60 | CCn1c(=O)cc(SCC(=O)NCc2ccc3c(c2)OCO3)c2ccccc21 | -32.1% | –
61 | COC(=O)c1cccc(NC(=O)c2cccc(N3C(=O)CCC3=O)c2)c1 | -9.34% | –
62 | CCN(CC)CCNC(=O)c1ccc(NC(=O)c2cc(-c3ccncc3)nc3ccccc23)cc1 | – | 14.6 µM (active)
63 | CCOC(=O)C1(CCOc2ccccc2)CCN(Cc2cc(OC)cc(OC)c2)CC1 | – | 25.9 µM (active)
64 | Cc1nnc(NC(=O)CSc2nccn2-c2cccc(C)c2C)s1 | – | 4.61 µM (active)
65 | Cc1cccc(N(C(=O)c2sc(C)nc2C)C(C(=O)NCC2CCCO2)c2ccccc2)c1 (centres undefined) | -15.4% | –
66 | CCc1cccc(CC)c1NC(=S)Nc1ccc2cn[nH]c2c1 | -26.3% | –
67 | O=C1CCC(C(=O)N2CCC(O)(c3ccccc3)CC2)CN1CCc1ccccc1 (centres undefined) | -4.28% | –
68 | Cc1ccc2c(C(=O)CN3CCCC3)c(C)[nH]c2c1 | -19.6% | –
69 | Cc1nn(CCOc2ccc(Br)cc2)c(C)c1[N+](=O)[O-] | 6.55% | –
